Experimental data as given in PubChem BioAssay (NCI).
Compounds without any hit were thinned out: in the full panel of roughly 83,000, 20% have a hit.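 Interpretation: 100, growth as untreated; towards 0, rising growth inhibition; 0, no net growth; 0 to -100, cell death. Compounds scoring below 10 were considered active.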 The source made the active and inactive calls.

Legend:
Assay in all cases: NCI-60 one-dose screen, 48 h (100 = growth as untreated, 0 = no growth, -100 = all killed)
Conditions in all cases: 10 µM unless noted
SR leukemia = system: SR leukemia
RPMI-8226 leukemia = system: RPMI-8226 leukemia
OVCAR-8 ovarian = system: OVCAR-8 ovarian
OVCAR-5 ovarian = system: OVCAR-5 ovarian
OVCAR-4 ovarian = system: OVCAR-4 ovarian
SK-OV-3 ovarian = system: SK-OV-3 ovarian
IGROV1 ovarian = system: IGROV1 ovarian
OVCAR-3 ovarian = system: OVCAR-3 ovarian
HS 578T breast = system: HS 578T breast
NCI/ADR-RES ovarian = system: NCI/ADR-RES ovarian
T-47D breast = system: T-47D breast
BT-549 breast = system: BT-549 breast
MDA-MB-435 melanoma = system: MDA-MB-435 melanoma
SW-620 colon = system: SW-620 colon
MCF7 breast = system: MCF7 breast
HCT-116 colon = system: HCT-116 colon
HCC-2998 colon = system: HCC-2998 colon
KM12 colon = system: KM12 colon

Measured: growth

CC1=C2[C@@H](CC1)[C@]1(C)O[C@@](C(C)C)(C[C@H]1OC(=O)CO)[C@H]2OC(=O)CCCc1ccccc1
inactive: SR leukemia 76.1% | RPMI-8226 leukemia 22.7% | OVCAR-8 ovarian 35.4% | OVCAR-5 ovarian 100% | OVCAR-4 ovarian 80% | SK-OV-3 ovarian 105% | IGROV1 ovarian 62.8% | OVCAR-3 ovarian 61.3% | NCI/ADR-RES ovarian 44.8% | T-47D breast 25.3% | BT-549 breast 53.3% | MDA-MB-435 melanoma 78.7% | SW-620 colon 77.3% | MCF7 breast 82.4% | HCT-116 colon 68.7% | HCC-2998 colon 84% | KM12 colon 60.9%
active: HS 578T breast -4.02%

CCNc1nc(-c2ccc(Cl)c(OC)c2)c(-c2ccnc(NCCNS(=O)(=O)c3ccc(Cl)cc3)n2)s1
inactive: SR leukemia 21.5% | RPMI-8226 leukemia 21.4% | OVCAR-8 ovarian 37.9% | OVCAR-5 ovarian 40.7% | OVCAR-4 ovarian 31.8% | IGROV1 ovarian 39.3% | HS 578T breast 24.1% | NCI/ADR-RES ovarian 33% | T-47D breast 32.5% | SW-620 colon 29.5% | HCC-2998 colon 56.3% | KM12 colon 48.8%
active: SK-OV-3 ovarian 1.58% | OVCAR-3 ovarian -3.31% | BT-549 breast 5.74% | MDA-MB-435 melanoma 6.21% | MCF7 breast 6.61% | HCT-116 colon 7.13%

COc1ccc2c(c1)c(-c1nc(-c3cn(C)c4ccncc34)cs1)cn2C
active: SR leukemia -26.1% | RPMI-8226 leukemia -48% | OVCAR-8 ovarian -3.91% | OVCAR-5 ovarian -16.7% | OVCAR-4 ovarian -3.39% | IGROV1 ovarian -2.51% | OVCAR-3 ovarian -77.6% | MDA-MB-435 melanoma -90% | SW-620 colon -77.5% | MCF7 breast -55.7% | HCT-116 colon -88.6% | HCC-2998 colon -54.1% | KM12 colon -53.1%
inactive: SK-OV-3 ovarian 119% | HS 578T breast 104% | NCI/ADR-RES ovarian 10.2% | T-47D breast 95.7% | BT-549 breast 91.2%

C=CCn1c(SCC(=O)Nc2ccc(C(=O)/C=C/c3cc(OC)c(OC)c(OC)c3)cc2)nnc1-c1cc(-c2ccc(S(N)(=O)=O)cc2)nc2ccccc12
active: RPMI-8226 leukemia 4.9%
inactive: SR leukemia 28.1% | OVCAR-8 ovarian 57.2% | OVCAR-5 ovarian 123% | OVCAR-4 ovarian 83.7% | SK-OV-3 ovarian 111% | IGROV1 ovarian 80.4% | OVCAR-3 ovarian 81.1% | HS 578T breast 108% | NCI/ADR-RES ovarian 103% | T-47D breast 81.1% | BT-549 breast 75.2% | MDA-MB-435 melanoma 80.2% | SW-620 colon 76.8% | MCF7 breast 26.5% | HCT-116 colon 17.2% | HCC-2998 colon 105% | KM12 colon 59.8%

CC(=O)c1c(/C=C/c2ccc(C)cc2)c2ccccc2[nH]c1=O
inactive: SR leukemia 99.5% | RPMI-8226 leukemia 91.5% | OVCAR-8 ovarian 86.8% | OVCAR-5 ovarian 100% | OVCAR-4 ovarian 88.9% | SK-OV-3 ovarian 90.2% | IGROV1 ovarian 57.4% | OVCAR-3 ovarian 92.5% | HS 578T breast 85.9% | NCI/ADR-RES ovarian 85.8% | T-47D breast 85.7% | BT-549 breast 95.1% | MDA-MB-435 melanoma 96.1% | SW-620 colon 95.1% | MCF7 breast 88.7% | HCT-116 colon 91.7% | HCC-2998 colon 96.5% | KM12 colon 100%

O=C(/C=C\c1ccc(O)c(O)c1)c1ccccc1O
inactive: OVCAR-8 ovarian 69.4% | OVCAR-5 ovarian 103% | OVCAR-4 ovarian 74.9% | SK-OV-3 ovarian 97% | IGROV1 ovarian 46.3% | OVCAR-3 ovarian 73.8% | HS 578T breast 91.8% | NCI/ADR-RES ovarian 74.3% | T-47D breast 67% | MDA-MB-435 melanoma 67.9% | SW-620 colon 67.7% | MCF7 breast 48% | HCT-116 colon 83.7% | HCC-2998 colon 60.7% | KM12 colon 60.7%
active: SR leukemia -13.3% | RPMI-8226 leukemia 5.13% | BT-549 breast 5.5%

O=C(O)COc1ccc(F)cc1
inactive: SR leukemia 103% | RPMI-8226 leukemia 97.5% | OVCAR-8 ovarian 102% | OVCAR-5 ovarian 109% | OVCAR-4 ovarian 116% | SK-OV-3 ovarian 108% | IGROV1 ovarian 107% | OVCAR-3 ovarian 107% | HS 578T breast 128% | NCI/ADR-RES ovarian 101% | T-47D breast 104% | BT-549 breast 119% | MDA-MB-435 melanoma 108% | SW-620 colon 112% | MCF7 breast 95.8% | HCT-116 colon 103% | HCC-2998 colon 103% | KM12 colon 103%

CC(C)=CCC[C@](C)(O)C1CC[C@]2(C)[C@@H]1CC[C@@H]1[C@@]3(C)CC/C(=N\OCCC#N)C(C)(C)[C@@H]3CC[C@]12C (stereo partly drawn)
inactive: SR leukemia 61.6% | RPMI-8226 leukemia 36% | OVCAR-8 ovarian 85.1% | OVCAR-5 ovarian 99.1% | OVCAR-4 ovarian 79.9% | SK-OV-3 ovarian 84.3% | IGROV1 ovarian 97.4% | OVCAR-3 ovarian 93.2% | HS 578T breast 92.9% | NCI/ADR-RES ovarian 97.7% | T-47D breast 52.6% | BT-549 breast 102% | MDA-MB-435 melanoma 87.7% | SW-620 colon 78.8% | MCF7 breast 63.2% | HCT-116 colon 66.2% | HCC-2998 colon 84.5% | KM12 colon 84.7%

CCOC(=O)c1c(C)nc2c(c1N)C(=O)C(=O)N2CCc1ccc(OC)c(OC)c1
inactive: SR leukemia 35.9% | RPMI-8226 leukemia 42.7% | OVCAR-8 ovarian 77.9% | OVCAR-5 ovarian 94.9% | OVCAR-4 ovarian 54.8% | SK-OV-3 ovarian 76.6% | IGROV1 ovarian 74% | OVCAR-3 ovarian 61.5% | HS 578T breast 89% | NCI/ADR-RES ovarian 41.9% | T-47D breast 44.6% | BT-549 breast 64.4% | MDA-MB-435 melanoma 41.4% | SW-620 colon 47.8% | MCF7 breast 20.3% | HCT-116 colon 38.7% | HCC-2998 colon 93.7% | KM12 colon 58.3%

Cn1ncc(CC(=O)O)c1-n1nnc2cc(Cl)ccc2c1=O
inactive: SR leukemia 87.6% | RPMI-8226 leukemia 106% | OVCAR-8 ovarian 99.6% | OVCAR-5 ovarian 98.1% | OVCAR-4 ovarian 94.6% | SK-OV-3 ovarian 111% | IGROV1 ovarian 103% | OVCAR-3 ovarian 114% | HS 578T breast 91.5% | NCI/ADR-RES ovarian 101% | T-47D breast 102% | BT-549 breast 102% | MDA-MB-435 melanoma 92.7% | SW-620 colon 103% | MCF7 breast 110% | HCT-116 colon 99.5% | HCC-2998 colon 107% | KM12 colon 102%

Nc1c(C(=O)c2ccc(Cl)cc2)sc(Nc2ccccc2)c1-c1nc2ccccc2s1
inactive: SR leukemia 33.2% | RPMI-8226 leukemia 28.3% | OVCAR-8 ovarian 23% | OVCAR-5 ovarian 46.4% | IGROV1 ovarian 29.1% | HS 578T breast 32.4% | NCI/ADR-RES ovarian 18.8% | T-47D breast 11.8% | BT-549 breast 55.2% | MDA-MB-435 melanoma 16.7% | SW-620 colon 39.3% | MCF7 breast 43.9% | HCT-116 colon 13.9% | HCC-2998 colon 67.5% | KM12 colon 16.1%
active: OVCAR-4 ovarian -9.61% | SK-OV-3 ovarian -0.592% | OVCAR-3 ovarian 4.1%
